aSyn yeast inh: rescues yeast growth from alpha-synuclein toxicity | Potency, µM (doses to about 46.1 µM), hits mostly activators | Yeast expressing alpha-synuclein, growth rescue, BacTiter-Glo, 24 h | AID 652106 | actives 0.14% (n = 370,000); note: nearly all actives have a fitted effect of over 65% in size
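Rescue of yeast growth: cells expressing toxic alpha-synuclein, induced in galactose at OD600 0.02, incubated with compound 24 h at 30 C. ATP luminescence quantified growth; inhibitors of toxicity appear as activators.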
FUS suppressor: suppressors of FUS proteinopathy in yeast | AID 1347120 | Potency, µM (series often up to 76.6 µM), usual class: activators | S. cerevisiae FUS-expressing, growth rescue, OD600, 24 h | actives 0.24% (n = 390,000); note: nearly all actives have a fitted effect of over 55% in size
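Yeast FUS proteinopathy model; galactose-induced FUS (2%), starting OD 0.005. Cpds in dilution series, 24hr, 30C, 99% humidity. Abs 600 nm growth. Pos ctrl CP55940 (top 92uM final); neg ctrl DMSO.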
Abeta rescue: A-beta toxicity reversal in yeast; Potency, µM (doses to about 46.1 µM), usual class: activators; yeast expressing A-beta42, growth rescue, OD600, 48 h; response scale: 0% DMSO, 100% iron-clioquinol control; actives 0.063% (n = 410,000); note: nearly all actives have a fitted effect of over 55% in size
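Yeast growth medium received pinned compounds, then yeast cells expressing toxic A-beta were added; plates incubated at 30 C for 48 hr. Growth read as absorbance at 600 nm, normalized to DMSO and equimolar FeCl3 plus clioquinol controls.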
TDP43 rescue: TDP-43 toxicity inhibition in yeast; Potency, µM (series often up to 46.1 µM), most hits filed as activators; actives 1.8% (n = 410,000); TDP-43 expressing yeast growth rescue, BacTiter-Glo, 24 h; note: nearly all actives have a fitted effect of over 50% in size
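Galactose-induced TDP-43 yeast, OD600=0.02, compound pinned; 24 hr, 30 deg C; BacTiter-Glo luminescence for growth. Inhibitors of TDP-43 toxicity read as activators.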
Of the large screens only hits and unclear results are named; the others gave an inactive call. This is a sample that favours compounds with a hit; in the whole collection about 2.1% have one here. Calls come from the whole dose curve; as a rule, active = well fitted curve in the direction sought with a large enough effect; inconclusive = small, poorly fitted or top-dose-only effect, or another doubt; inactive = no such curve, though single readings can be large; an effect the other way counts as inactive or inconclusive.

O=C(NNC(=O)c1csc(-c2cnccc2C(F)(F)F)n1)c1ccc(C(F)(F)F)cc1	none
Cc1c(C(C)(C)O)[nH]c2cc(C(F)(F)F)ccc12	Abeta rescue inconclusive, TDP43 rescue inconclusive
Cc1nnc(NC(=O)c2ccc(S(=O)(=O)N3CC(C)CC(C)C3)cc2)o1 (stereo unspecified)	aSyn yeast inh 16µM, Abeta rescue inconclusive
Cc1c(C(=O)NCCN2C(=O)S/C(=C\c3cccnc3)C2=O)cccc1[N+](=O)[O-]	none (no result: Abeta rescue)
Cc1c(NC(=O)/C(C#N)=C/c2ccc(-c3cc(Cl)ccc3Cl)o2)c(=O)n(-c2ccccc2)n1C	none (no result: FUS suppressor)
CC(NC(=S)NCc1ccc(F)cc1)C12CC3CC(CC(C3)C1)C2 (stereo unspecified)	Abeta rescue 5.6µM
CC=Cc1cc(OC)c2c(c1)C(C)C(c1ccc(O)c(OC)c1)O2 (stereo unspecified)	aSyn yeast inh inconclusive, FUS suppressor inconclusive, TDP43 rescue 35µM
COc1ccc(S(=O)(=O)Nc2cccc3cccnc23)c([N+](=O)[O-])c1	aSyn yeast inh 22.4µM (no result: FUS suppressor, Abeta rescue, TDP43 rescue)
CCOC(=O)C1=CCN(S(=O)(=O)c2ccccc2)C1c1ccc(Cl)cc1 (stereo unspecified)	TDP43 rescue 35µM
Cc1ccccc1Nc1c2c(nc3nncn13)CCC2	none (no result: aSyn yeast inh)
CSc1nc(-c2ccc(C)cc2)[nH]c1S(=O)(=O)c1ccccc1	none
Cc1ccnc2c(N3C(=O)C4C5C=CC(C5)C4C3=O)cccc12 (stereo unspecified)	none
Cc1ccc(C)n1-c1sccc1C(=O)O	FUS suppressor 13µM
O=c1c2sc(-c3ccccc3)cc2nc2n1CCC2	aSyn yeast inh inconclusive, TDP43 rescue 13µM
CCOC(=O)c1cnc(-n2nc(C)cc2C)[nH]c1=O	aSyn yeast inh 22.4µM, Abeta rescue inconclusive, TDP43 rescue inconclusive
Cc1ccc(Nc2c3c(nc4nncn24)CCC3)cc1	TDP43 rescue 16µM (no result: aSyn yeast inh)
Cc1ccc(CNCc2cccn2-c2nnc(N3CCCC3)s2)cc1	TDP43 rescue inconclusive
O=S(=O)(NCCc1csc2nc(-c3ccccc3)nn12)c1cccs1	TDP43 rescue inconclusive (no result: aSyn yeast inh)
CC(C)Cn1cnc2c(SCc3ccccc3F)nc(N)nc21	TDP43 rescue inconclusive (no result: FUS suppressor)
COc1ccc([N+](=O)[O-])cc1NC(=O)CCS(=O)(=O)c1ccc(Br)cc1	none
NNC(=O)c1nc(-c2ccccc2)n2c1CCCCC2	none
COc1ccc(-n2nc([N+](=O)[O-])c(=NCCCN3CCCC3=O)n2O)cc1	none
COc1ccc(/C=C/c2ccncc2)cc1	none
Cc1ccc(-c2nc(CS(=O)(=O)CC(=O)NC3CCC(C)CC3)c(C)o2)cc1 (stereo unspecified)	none (no result: Abeta rescue)
CCOC(=O)[C@]12CCC=C1N(CCC1=CCCCC1)C(=O)[C@H](CC(=O)NCCCOC)C2	none
Cc1ccc(NC(=O)N2CCCC(c3nc(-c4ccc(F)cc4)no3)C2)cc1 (stereo unspecified)	TDP43 rescue 35µM
NNc1nc(-c2ccccc2)nc(-c2ccccc2)c1Br	TDP43 rescue 22µM
O=S(=O)(NC1c2cccc3cccc(c23)C1Sc1ncccn1)c1ccccc1 (stereo unspecified)	TDP43 rescue 22µM
Oc1ccccc1N1CCN(c2ncnc3scc(-c4ccccc4)c23)CC1	FUS suppressor inconclusive, TDP43 rescue 18µM
Cc1ccc(OCC(O)Cn2c(NCCc3ccccc3)nc3c2c(=O)[nH]c(=O)n3C)cc1 (stereo unspecified)	none
CC(C)(C)C(=O)NC(=S)NNC(=O)c1ccc(Cl)cc1Cl	aSyn yeast inh 5.01µM
CCCCc1nc2ccccc2c(=O)n1NC(=O)c1c(O)c2ccccc2n(C)c1=O	none
O=[N+]([O-])c1cc(/C=N/O)ccc1SCc1ccccc1	none
c1cc(SC2CCCCC2)cc(-c2nc3cnccn3c2NC2CCCCC2)c1	TDP43 rescue 22µM
COC(=O)[C@]12C[C@H](CC(=O)NCc3ccccc3)C(=O)N(Cc3ccc(Cl)cc3Cl)C1=C[C@H](C(C)(C)C)O[C@@H]2C	none (no result: aSyn yeast inh, Abeta rescue, TDP43 rescue)
CS(=O)(=O)c1ccc(S(=O)CC(=O)OCc2ccccc2)c([N+](=O)[O-])c1 (stereo unspecified)	none
O=C1NC(c2ccccc2)=C(c2nc3ccccc3s2)C(c2ccc(O)cc2)N1 (stereo unspecified)	FUS suppressor 35µM
Cc1ccccc1C(=O)/C(C#N)=N/Nc1c(C)n(C)n(-c2ccccc2)c1=O	aSyn yeast inh 16µM, TDP43 rescue 35µM (no result: FUS suppressor)
O/N=C(\c1ccc(Cl)cc1)c1ncc(C(F)(F)F)cc1Cl	TDP43 rescue 12.6µM
COC(=O)CSc1cnc2ccccc2n1	none
O=C(COC(=O)C1CC1)Nc1ccc(Cl)cn1	none
CC1(Cc2ccc(F)cc2)C(=O)Nc2c(Cl)ccc(Cl)c21 (stereo unspecified)	aSyn yeast inh 11µM
O=[N+]([O-])c1ccc(NCCNS(=O)(=O)c2ccccc2)c(C(F)(F)F)c1	none
COc1ccc(S(=O)(=O)NCC(c2ccco2)S(=O)(=O)c2ccc(C)cc2)cc1F (stereo unspecified)	TDP43 rescue inconclusive (no result: aSyn yeast inh)
O=C(NCCNc1ccc([N+](=O)[O-])cc1C(F)(F)F)c1ccccc1F	TDP43 rescue 20µM
COc1ccc2c(C)cc(SCC(=O)NC3CCCC3)nc2c1	aSyn yeast inh 11.2µM
CCOC(=O)c1sc(Nc2nc3cc4c(cc3s2)OCO4)cc1C	none
Cc1cccc(Cc2c(C)nc3c(C(=O)NCc4ccco4)cnn3c2C)c1	FUS suppressor 12.6µM
Cc1cccn2c(=O)c3cc(C(=O)NCCCn4ccnc4)n(C)c3nc12	none
Cc1cccc(-c2nnc(SCc3ccccc3)o2)c1	TDP43 rescue 11µM
O=C(Nc1nc(-c2ccc(Cl)cc2Cl)cs1)C1CCCO1 (stereo unspecified)	TDP43 rescue 12.6µM
O=C(Nc1cccc(C(F)(F)F)c1)c1ccc(Cn2cc(Br)cn2)o1	TDP43 rescue 12.6µM
Cn1ccc2c(-c3ccc(C(F)(F)F)cc3)cc3c(c21)C1CCC3O1 (stereo unspecified)	Abeta rescue inconclusive, TDP43 rescue 8.91µM
Fc1cccc(-c2oncc2-c2nnnn2-c2ccc(Cl)cc2)c1	TDP43 rescue 11µM
CCC(C)c1ccc(OCC(=O)NNC(=O)C2CCCCC2)cc1 (stereo unspecified)	none
COc1ccc(CCNS(=O)(=O)c2ccccc2[N+](=O)[O-])cc1OC	none
O=C(N/N=C/c1c(O)ccc2ccccc12)c1cccnc1	none
CC(C)(C)NC(=O)C(c1ccc(-c2ccccc2)cc1)n1c(=O)c(-c2cc3ccccc3[nH]2)nc2ccccc21 (stereo unspecified)	aSyn yeast inh inconclusive, TDP43 rescue inconclusive
Cc1cc(C(=O)NC2CCC(C)CC2)c(C)o1 (stereo unspecified)	aSyn yeast inh inconclusive, TDP43 rescue 12.6µM
CCS(=O)(=O)N1CCN(c2ccc(C(=O)NC34CC5CC(CC(C5)C3)C4)cc2[N+](=O)[O-])CC1	none
CCn1c2ccccc2c2cc(/C=N/n3cn[nH]c3=S)ccc21	TDP43 rescue 15.8µM
Cc1ccc(NC(=S)N2CCC(c3ccc(C)cc3)C2)cc1 (stereo unspecified)	Abeta rescue inconclusive, TDP43 rescue 17.8µM
O=C(CCSCc1ccccc1F)N1CCN(c2ccc(F)cc2)CC1	TDP43 rescue 11.2µM (no result: aSyn yeast inh)
c1ccc(Cn2c(-c3cncs3)nc3ccccc32)cc1	TDP43 rescue 7.9µM
